Compound activity: PubChem, National Center for Advancing Translational Sciences (NCATS)
The full list was thinned out, with hits kept by preference.
Pf Dd2 growth: inhibitors of Plasmodium falciparum Dd2 growth; P. falciparum Dd2 growth, SYBR Green, 72 h; Potency, µM (doses to about 28.9 µM), for inactives: top-dose activity, negative = inhibition, usual class: inhibitors; hit rate 4.3% among 120,000; AID 1347417; active = well fitted inhibition curve with a large enough effect;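 also: plate controls were DMSO vehicle for no effect and reference drug for full effect; nearly all actives have a fitted effect of over 65% in size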
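Infected erythrocytes (Dd2, 0.3% parasitemia, 2.5% hematocrit final) are added to compound in RPMI-1640/Albumax II medium, grown 72 h at 37C in low oxygen, then lysed with saponin/Triton-X containing SYBR Green and read by fluorescence.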
Active calls of the source: *; i = inactive; [ ] = another dose, or the depositor's remark. Potency is read from the fitted curve at half-maximal effect.

SMILES	Pf Dd2 growth
CN(C)[C@@H]1CN(C(=O)c2ccccc2Cl)C[C@H]1CO	-6%
COc1ccc(CCNC(=O)c2ccc3c(c2)N(Cc2ccccc2Cl)C(=O)c2ccccc2S3)cc1OC	11µM*
Cc1cccc(Cn2cc(/C=C(/C#N)C(=O)Nc3cccc(Cl)c3)c3ccccc32)c1	3.5µM*
CC(=O)N1CCN([C@H]2[C@@H]3OC[C@@H](O3)[C@@H](NCc3cnc4ccccc4c3)[C@@H]2O)CC1	17%[44.1 µM]
Cn1nc(C2CCNCC2)c2c(C(=O)NC3CC3)cc(C3CC3)nc21	16%
O=C(C1CCOCC1)N1CC(CO)C2(CCNCC2)C1 (configuration not stated)	17%
CC(C)N1CCN(C2CCN(c3ccc4c(c3)OCO4)CC2)CC1CCO (configuration not stated)	-15%
O=S(=O)(c1ccc(Cl)cc1)c1nc(-c2ccccc2Br)oc1NCc1ccccc1	10µM*
O=C1NCCCCCCN(C(=O)C2CC2)[C@H]2C[C@H](C(=O)N3CCc4ccccc4C3)C[C@@H]12	i
COCCNC(=O)C(NC(=O)c1ccccc1Cl)C1CCN(C(=O)c2ccccc2)CC1 (configuration not stated)	-3%
CSCc1ccc(C(=O)NCCc2nc(-c3ccccn3)no2)o1	-15%
CCCOc1ccc(C(=O)Nc2sc3c(c2C(=O)OCC)CCCCC3)cc1	i
Cc1noc(C)c1CCC(=O)NC1CCc2nnc(C)n2CC1 (configuration not stated)	32%
Cn1ccc(CN2CCn3c(nn(-c4ccc(F)cc4F)c3=O)C2)c1	8.9µM*
OC[C@@H]1O[C@H](CN(Cc2cccc(Cl)c2)Cc2cccc(Cl)c2)C(N2CCOCC2)[C@@H]1O (some centres not stated)	i
COc1ccc(-c2ccc3nc(-c4cccc(Cl)c4)oc3c2)c(OC)c1OC	-5%
NCCCC(=O)N1CCC2(CC1)CN(C(=O)Cc1ccc(Cl)cc1)CCO2	8%
c1cncc(CN2CC[C@H](c3nnc(Cc4c[nH]c5ccccc45)o3)C2)c1	11µM*
Cc1ccc(CN2CCC(CNC(=O)Nc3ccc(Cl)cc3)C2)cc1 (configuration not stated)	i
O=C(c1ccc(Cl)cc1)N1CCC(N(C(=O)C2CC2)C2CCOCC2)CC1	-18%
COc1cccc(CNC(=O)CN2CCCN(Cc3ccccc3)S2(=O)=O)c1	17%
Cc1cnc(C(=O)NC2C[C@H]3CC[C@@H](C2)N3C(=O)c2ccc(OC(C)C)cc2)cn1 (some centres not stated)	i
CCCc1ccc(C(=O)N2C[C@@H](CN(C)C)[C@@H](CO)C2)cc1	-12%
O=C(c1cc(CN2CCOCC2)on1)N1CCC(c2nc(C3CCOCC3)no2)C1 (configuration not stated)	20%
COc1ccc(-c2nnc([C@H]3CCN(S(C)(=O)=O)C3)o2)cc1	13%[44.1 µM]
SMILES	Pf Dd2 growth
CCOc1ccccc1NC(=O)c1sc2nc(C)cc(C)c2c1N	-11%
Cc1ccn2c(Nc3ccc(F)cc3)c(-c3ccc(C)o3)nc2c1	10µM*
O=C(c1ccsc1)N1CCC(Oc2ccccc2-c2nc(C3CC3)no2)C1 (configuration not stated)	-4%
CCNC(=O)c1ccc(CC2CCN(C(C)=O)CC2)cc1	-29%
COc1cccc(-c2ccccc2NC(=O)C2CCN(Cc3cc(OC)ccc3O)CC2)c1	2.2µM*
Cc1noc(C)c1[S+](=O)([O-])N1CCC2OCCN(Cc3ccccc3)C(=O)C2C1 (configuration not stated)	i
Cc1cccc(Cl)c1NC(=O)Cn1cccc1-c1nc(-c2ccc(F)cc2)no1	-24%
COc1ccc(-n2nc(C3CCCN(C(=O)c4ccc(C)cc4)C3)[nH]c2=O)cc1 (configuration not stated)	i
Cc1noc(C)c1CCCNC(=O)c1ccc(N2CCN(CC3CC3)CC2)nc1	-12%
Cc1ccccc1[C@H]1C[C@@H](O)[C@@H](O)[C@@H]1NC(=O)c1cncnc1	2%[44.1 µM]
Oc1ccc(CN2CCCCC2c2nc(CCOCC3CC3)no2)cc1 (configuration not stated)	i
Cc1ccc(NC(=O)CN2C(=O)COc3ccc(S(=O)(=O)N4CCCCC4)cc32)cc1Cl	6%
CCCc1noc(-c2ccn3c(CNC(=O)CCC4CCCC4)nnc3c2)n1	i
COc1ccc(CCNC(=O)c2ccc3c(c2)N(Cc2ccccc2C)C(=O)c2ccccc2S3)cc1OC	i
Cc1ccc(CNC(=O)CC2CCCN(c3cnn(CC4CC4)c(=O)c3)C2)cc1C (configuration not stated)	i
COc1ccc(C(=O)NCCn2cccc2-c2nc(-c3ccccc3)no2)cc1F	5µM*
COC(=O)c1ccc(OCC2c3cc(OC)c(OC)cc3CCN2C(=O)c2ccc(OC)cc2)cc1 (configuration not stated)	7.1µM*
CN(C)CC(=O)N1Cc2ccccc2CC2(CCN(CC3CCOCC3)C2)C1 (configuration not stated)	-21%
O=C1CCN(C(=O)[C@@H](Cc2ccccc2)NS(=O)(=O)c2cccs2)CCOCCN1	i
Cc1cccc(NC(=O)C2CCN(S(=O)(=O)c3c(C)noc3/C=C/c3ccco3)CC2)c1C	-13%
COc1cccc(CN2CCNc3cnc(-c4ccccc4)cc3C2)c1	-3%[44.1 µM]
